One may read the viability as a read-out of living cells in per cent, often relative to untreated cells.

Experimental findings from PubChem BioAssay (NCATS) are described below.

Records with an inconclusive call do not appear. Unmarked numbers belong to inactive results. The source made the active and inactive calls. The call rests on the fitted dose curve; in most records, active means well fitted curve in the direction sought with a large enough effect; inconclusive means small, poorly fitted or top-dose-only effect, or another doubt; inactive means no such curve, though single readings can be large; an effect the other way counts as inactive or inconclusive.

Experiment [1] can be described thus: Quantitative High-Throughput drug screen in 47 multiple myeloma cell lines against the NCATS MIPE library collection: MMM1_PLB cell viability assay (AID 1918976). Further: potency means the concentration at half of the fitted maximal effect; nearly all actives have a fitted effect of over 35% in size. The method, boiled down:
(§1)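 Viability after 48 h drug exposure was measured as ATP-dependent luminescence. Cells, 500 per well, sat at 37 °C under 5% CO2; DMSO wells set 100%, media-only wells 0%.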

Experiment [2] in a line: Quantitative High-Throughput drug screen in 47 multiple myeloma cell lines against the NCATS MIPE library collection: OCIMY1_PLB cell viability assay (AID 1918979). Further: nearly all actives have a fitted effect of over 35% in size. The method, boiled down:
as §1

Experiment [3] is described as follows: Quantitative High-Throughput drug screen in 47 multiple myeloma cell lines against the NCATS MIPE library collection: MM1R_ATCC cell viability assay (AID 1918981). Further: nearly all actives have a fitted effect of over 35% in size. Further: potency means the concentration at half of the fitted maximal effect. The gist of the method: as §1
Experiment [4] is described as follows: Quantitative High-Throughput drug screen in 47 multiple myeloma cell lines against the NCATS MIPE library collection: LP1_DSMZ cell viability assay (AID 1918982). Further: nearly all actives have a fitted effect of over 35% in size. Further: potency means the concentration at half of the fitted maximal effect. The gist of the method: as §1
The nature of experiment [5]: Quantitative High-Throughput drug screen in 47 multiple myeloma cell lines against the NCATS MIPE library collection: KMS28PE_JCRB cell viability assay (AID 1918983). Further: nearly all actives have a fitted effect of over 35% in size. Further: potency means the concentration at half of the fitted maximal effect. The method, boiled down:
as §1

The nature of experiment [6]: Quantitative High-Throughput drug screen in 47 multiple myeloma cell lines against the NCATS MIPE library collection: L363_DSMZ cell viability assay (AID 1918984). Further: nearly all actives have a fitted effect of over 40% in size. Further: potency means the concentration at half of the fitted maximal effect. The method, boiled down:
as §1

Experiment [7] can be described thus: Quantitative High-Throughput drug screen in 47 multiple myeloma cell lines against the NCATS MIPE library collection: OCIMY5_PLB cell viability assay (AID 1918988). Further: nearly all actives have a fitted effect of over 65% in size. Further: potency means the concentration at half of the fitted maximal effect. The method, boiled down: as §1
The nature of experiment [8]: Quantitative High-Throughput drug screen in 47 multiple myeloma cell lines against the NCATS MIPE library collection: OPM1_PLB cell viability assay (AID 1918989). Further: nearly all actives have a fitted effect of over 40% in size. Further: potency means the concentration at half of the fitted maximal effect. The method, boiled down: as §1
Experiment [9] can be described thus: Quantitative High-Throughput drug screen in 47 multiple myeloma cell lines against the NCATS MIPE library collection: U266_ATCC cell viability assay (AID 1919864). Further: nearly all actives have a fitted effect of over 35% in size. Further: potency means the concentration at half of the fitted maximal effect. The gist of the method: as §1
A short description of experiment [10]: Quantitative High-Throughput drug screen in 47 multiple myeloma cell lines against the NCATS MIPE library collection: UTMC2_PLB cell viability assay (AID 1919868). Further: nearly all actives have a fitted effect of over 55% in size. Further: potency means the concentration at half of the fitted maximal effect. The following applies: CellTiter-Glo ATP luminescence, 48 h; viability (% of DMSO control): at 45.8 µM (top of the series). The method, boiled down: as §1
For orientation: In ATP-based viability assays light output follows the ATP content of the culture.

The nature of experiment [11]: Quantitative High-Throughput drug screen in 47 multiple myeloma cell lines against the NCATS MIPE library collection: NCIH929_DSMZ cell viability assay (AID 1918978). Further: nearly all actives have a fitted effect of over 35% in size. Further: potency means the concentration at half of the fitted maximal effect. The method, boiled down:
as §1

Experiment [12] in a line: Quantitative High-Throughput drug screen in 47 multiple myeloma cell lines against the NCATS MIPE library collection: MM1S_ATCC cell viability assay (AID 1918980). Further: nearly all actives have a fitted effect of over 45% in size. Further: potency means the concentration at half of the fitted maximal effect. The method, boiled down:
as §1

Experiment [13] is described as follows: Quantitative High-Throughput drug screen in 47 multiple myeloma cell lines against the NCATS MIPE library collection: OCIMY7_PLB cell viability assay (AID 1918987). Further: nearly all actives have a fitted effect of over 65% in size. Further: potency means the concentration at half of the fitted maximal effect. The method, boiled down:
as §1

Experiment [14] in a line: Quantitative High-Throughput drug screen in 47 multiple myeloma cell lines against the NCATS MIPE library collection: XG6_PLB cell viability assay (AID 1919865). Further: nearly all actives have a fitted effect of over 40% in size. Further: potency means the concentration at half of the fitted maximal effect. The method, boiled down:
as §1

A short description of experiment [15]: Quantitative High-Throughput drug screen in 47 multiple myeloma cell lines against the NCATS MIPE library collection: VP6_DJ cell viability assay (AID 1919867). Further: nearly all actives have a fitted effect of over 40% in size. Further: potency means the concentration at half of the fitted maximal effect. The method, boiled down: as §1
Experiment [16] in a line: Quantitative High-Throughput drug screen in 47 multiple myeloma cell lines against the NCATS MIPE library collection: KMS34_JCRB cell viability assay (AID 1918985). Further: nearly all actives have a fitted effect of over 40% in size. Further: potency means the concentration at half of the fitted maximal effect. The method, boiled down: as §1
Experiment [17] in a line: Quantitative High-Throughput drug screen in 47 multiple myeloma cell lines against the NCATS MIPE library collection: MOLP8_DSMZ cell viability assay (AID 1918977). Further: nearly all actives have a fitted effect of over 45% in size. Further: potency means the concentration at half of the fitted maximal effect. The method, boiled down:
as §1

Experiment [18] in a line: Quantitative High-Throughput drug screen in 47 multiple myeloma cell lines against the NCATS MIPE library collection: SKMM1_PLB cell viability assay (AID 1919863). Further: nearly all actives have a fitted effect of over 35% in size. The following applies: SKMM1 myeloma viability, CellTiter-Glo ATP, 48 h; viability: stronger effect = lower value. The method, boiled down: as §1
The nature of experiment [19]: Quantitative High-Throughput drug screen in 47 multiple myeloma cell lines against the NCATS MIPE library collection: XG1_PLB cell viability assay (AID 1919866). Further: nearly all actives have a fitted effect of over 35% in size. Further: potency means the concentration at half of the fitted maximal effect. The gist of the method:
as §1

Turning to `CCCCCCCc1ccc(CCc2cccc(O)c2C(=O)O)cc1`, the Potency in experiment [1] is 14.8 µM (active); in experiment [3] it was 8.33 µM (active); in experiment [4] it was 16.6 µM (active); in [7] it was 16.6 µM (active); in [8] it was 20.9 µM (active); in experiment [10], 29.6 µM (active). The Potency entry in [2], in experiment [5], in [6] and in experiment [9] was “inactive” each time.
For `Clc1ccc(Nc2nnc(Cc3ccncc3)c3ccccc23)cc1`, the Potency in [1] was 18.7 µM (active); in experiment [11] it was 11.8 µM (active); in experiment [12], 18.7 µM (active); in experiment [5] it was 20.9 µM (active); in [13], 3.32 µM (active); in experiment [7], 6.62 µM (active). Also, the Potency in [14] is 2.09 µM (active); in [15], 23.5 µM (active). In addition, the Potency entry in experiment [2] and in [6] was “inactive” throughout.
Consider `CC(C)(N)C(=O)N[C@H](COCc1ccccc1)C(=O)N1CCC2(CC1)CN(S(C)(=O)=O)c1ccccc12`, for which the Potency in experiment [1] is 23.5 µM (active); in experiment [12], 23.5 µM (active); in experiment [3], 18.7 µM (active); in experiment [4], 16.6 µM (active); in experiment [5], 18.7 µM (active); in [16] it was 14.8 µM (active). Further, the Potency in experiment [7] was 16.6 µM (active).
Take `Cc1cc2c(F)c(Oc3ncnn4cc(OC[C@@H](C)O)c(C)c34)ccc2[nH]1`: the Potency is 2.09 µM (active) in experiment [1]; 18.7 µM (active) in experiment [11]; 16.6 µM (active) in experiment [12]; 20.9 µM (active) in experiment [5]; 20.9 µM (active) in [8]; 23.5 µM (active) in [9]. Also, the Potency in experiment [14] is 0.743 µM (active). Further, the Potency result in [2] is “inactive”.
As for `Oc1ccc(C2CNCCc3c2cc(O)c(O)c3Cl)cc1` (stereo not drawn), the Potency entry in experiment [17], in experiment [2], in experiment [3], in [4], in experiment [5] and in experiment [8] was “inactive” throughout. The Potency result in experiment [9] and in [19] was “inactive” each time. Besides, the Potency in experiment [11] is 16.6 µM (active); in experiment [12], 3.32 µM (active); in [16], 14.8 µM (active); in experiment [7], 16.6 µM (active). The viability in experiment [18] is 103%.
Regarding `CC(C)OC(=O)C1=CN(C(=O)c2ccc(F)c(F)c2)CC(C)(C)c2c1[nH]c1ccccc21`, the Potency result in [17], in experiment [11], in experiment [16], in experiment [8], in experiment [14] and in experiment [19] was “inactive” each time. Besides, in [10], the Potency entry was “inactive”. Moreover, the viability in experiment [18] is 104%. Also, the Potency in experiment [15] was 1.87 µM (active).
As for `O=C(C=Cc1ccc(/C=C/C(=O)Nc2ccc(C3=NCCN3)cc2)cc1)Nc1ccc(C2=NCCN2)cc1`, the Potency result in [17], in [11], in [2], in [4], in experiment [16] and in [14] was “inactive” throughout. Moreover, the Potency entry in [19] and in experiment [15] was “inactive” in each case. Moreover, the viability in [18] is 118%.
For the molecule `Cc1n[nH]c(C)c1Cc1sc2c(c1C(=O)N1C[C@H](O)CO1)c(=O)n(C)c(=O)n2CC(C)C`, the Potency is 0.935 µM (active) in [17], 11.8 µM (active) in experiment [12] and 16.6 µM (active) in experiment [5]. Further, the Potency result in experiment [11], in [2], in experiment [3], in experiment [6], in [14] and in [15] was “inactive” each time.
Regarding `O=c1[nH]cnc2[nH]ncc12`, the Potency entry in experiment [17], in [11], in [3], in [4], in [5] and in experiment [16] was “inactive” each time. The Potency result in [13], in experiment [9] and in [19] was “inactive” each time.
In the case of `CCCc1nn(C)c2c(=O)[nH]c(-c3cc(S(=O)(=O)N4CCN(C)CC4)ccc3OCC)nc12`, the Potency in [1] is 23.5 µM (active); in experiment [12] it was 20.9 µM (active); in [7], 7.43 µM (active); in [9] it was 20.9 µM (active). The Potency result in [6] is “inactive”.
Regarding `Nc1nccc(-c2ccc3noc(-c4ccc(Cl)cc4)c3c2)n1`, the Potency result in experiment [17], in experiment [2], in experiment [5], in experiment [6], in experiment [8] and in experiment [10] was “inactive” throughout. Also, the Potency in [11] is 20.9 µM (active); in experiment [12] it was 16.6 µM (active); in experiment [13], 20.9 µM (active); in experiment [7], 18.7 µM (active); in experiment [14], 2.64 µM (active); in experiment [19], 3.72 µM (active).
In the case of `Nc1cccc(S(=O)(=O)N2CCCN(S(=O)(=O)c3ccc4c(c3)OCCO4)CC2)c1`, the Potency entry in experiment [17], in [11] and in [8] was “inactive” in each case. In addition, the Potency in experiment [12] is 14.8 µM (active); in experiment [3] it was 11.8 µM (active); in experiment [4], 16.6 µM (active); in experiment [19], 7.43 µM (active); in experiment [15] it was 8.33 µM (active). Besides, in [18], the viability was 103%.
Take `Nc1nc2ccc(OC(F)(F)F)cc2s1`: the Potency in experiment [1] is 23.5 µM (active); in [12] it was 2.64 µM (active); in experiment [5], 23.5 µM (active); in [15], 18.7 µM (active). In addition, the Potency result in [6], in experiment [13], in experiment [9] and in experiment [14] was “inactive” each time.
In the case of `COc1ccc(CC2=NN3C([C@@H](CCc4ccccc4)[C@@H](C)O)=NC(C)C3C(=O)N2)cc1OC` (stereo partly drawn), the Potency result in experiment [17], in experiment [11], in [2], in experiment [12], in experiment [4] and in experiment [5] was “inactive” each time. Also, the Potency entry in experiment [13], in [7], in [9] and in [19] was “inactive” in each case. Also, the Potency in [8] is 2.64 µM (active). Further, in experiment [18], the viability is 138%.
Turning to `Cc1ccccc1C(OCCN(C)C)c1ccccc1` (stereo not drawn), the Potency result in experiment [17], in [11], in experiment [2], in [12], in experiment [3] and in experiment [6] was “inactive” throughout. For the same molecule, the Potency result in experiment [8], in experiment [9], in [19] and in experiment [15] was “inactive” throughout.
Consider `CC(C[N+](C)(C)C)OC(N)=O` (stereo not drawn), for which the Potency entry in experiment [17], in [11], in experiment [2], in experiment [12], in [3] and in [8] was “inactive” throughout. Also, the Potency result in [9] is “inactive”. In [7], the Potency was 16.6 µM (active).
On to `CCCc1nc2c(C)cc(-c3nc4ccccc4n3C)cc2n1Cc1ccc(-c2ccccc2C(=O)O)cc1`, for which the Potency result in experiment [17], in experiment [11], in experiment [2], in [3], in experiment [5] and in [8] was “inactive” in each case. The Potency in [12] was 26.4 µM (active); in experiment [14] it was 23.5 µM (active); in [19] it was 20.9 µM (active); in experiment [15], 16.6 µM (active). The viability in experiment [18] was 142%.
Regarding `CCN(c1ccccc1)c1cc(NC)[n+](C)c(C)n1`, the Potency in experiment [17] is 2.09 µM (active); in [3], 16.6 µM (active); in experiment [7] it was 20.9 µM (active). Also, the Potency result in [11], in [2], in experiment [4], in [5], in experiment [8] and in experiment [14] was “inactive” each time. Also, the Potency entry in experiment [19], in experiment [15] and in [10] was “inactive” in each case.
For the molecule `NC(N)=NC(=O)c1nc(Cl)c(N)nc1N`, the Potency entry in experiment [17], in experiment [2] and in experiment [9] was “inactive” in each case. Moreover, the Potency is 9.35 µM (active) in experiment [11], 20.9 µM (active) in experiment [12], 7.43 µM (active) in [14] and 8.33 µM (active) in experiment [19].
As for `OCCC#Cc1nc(-c2ccc(F)cc2)c(-c2ccncc2)n1CCCc1ccccc1`, the Potency entry in experiment [17], in experiment [3], in experiment [5] and in experiment [9] was “inactive” throughout. Further, the Potency in experiment [11] is 8.33 µM (active); in experiment [6], 5.26 µM (active); in experiment [13] it was 5.26 µM (active); in experiment [8] it was 18.7 µM (active); in experiment [19], 18.7 µM (active). For the same molecule, the viability in experiment [18] was 114%.
